Consider 40 compounds from ChEMBL document CHEMBL3433997, “St. Jude Leishmania screening dataset” (2016).

In general, inhibition refers to the relative decrease from the control value, in per cent.

Molecules are shown by their SMILES.

The assay deals with Glucose transporter (Leishmania mexicana) (UniProt O61059). Kind of assay: ST_JUDE_LEISH: Cytotoxicity at 2uM final concentration against transgenic Leishmania Mexicana promastigotes LmGT2 that are glucose transport deficient and complemented with the L. Mexicana glucose transporter 2. Activity is measured by DNA content using SYBR green in vitro. In kind it is functional.
For the compound `CC(=O)N(Cc1nc(-c2cc(Cl)c(Cl)s2)cs1)c1c(C)cccc1C`, the inhibition worked out at 5.58%.
With `O=C(Nc1cccc(-c2nn3ccccc3c2-c2ccnc(Nc3cccc(F)c3)n2)c1)C1CCCCC1`, the inhibition is -1.4%.
For the compound `Cc1cc(C(=O)Nc2ccc(OCc3ccccc3)cc2)on1`, the inhibition is 0.64%.
As for `N#Cc1ccc(C=CC(=O)NC2CCC(CCN3CCc4ccc(-c5cnccn5)cc4CC3)CC2)cc1` (stereo not given), the figure is 0.59%; as for `CCOCn1c(-c2ccccc2)cc2c3c(N)nc(N)nc3ccc21`, 101%.
As for `CCC(C(=O)Nc1ccccc1)n1nc(-c2ccc(C)c(S(=O)(=O)N3CCCCC3)c2)ccc1=O` (stereo not given), the figure is 4.74%; as for `CC(C)CNCc1ccc(-c2ccc(CN(CCCN3CCN(C)CC3)C(=O)/C=C/c3ccccc3)cc2)cc1`, 3.32%.
As for `CC(C)(C)c1ccc(CN2CCC(CNC(=O)c3cc(-c4ccccc4C(F)(F)F)cs3)C2)cc1` (stereo not given), the figure is 1.21%; as for `O=c1ccccn1CCCC1CCCCN1` (stereo not given), 13.5%; as for `COc1ccc(Nc2nccc(-c3ccc(NC(=O)c4cc5cc(F)ccc5[nH]4)cc3)n2)cc1`, -1.37%.
On to `CC(C)NCc1ccc(-c2ccc(-c3nc4cc(C(F)(F)F)ccc4[nH]3)s2)cc1`, for which the inhibition was determined as 15.3%.
As to `c1ccc(-n2ncc(CNCc3ccc(-c4ccc(-c5nc6ccccc6[nH]5)s4)cc3)n2)cc1`, the inhibition is 0.43%.
As for `CN(CCN(C)CC(O)c1ccc(Cl)c(Cl)c1)CC(O)c1ccc(Cl)c(Cl)c1` (stereo not given), the figure is 9.87%; as for `Cc1ccc(-c2nnc(Nc3ccc(C(=O)N4CCCCC4)cc3)c3ccccc23)cc1S(=O)(=O)NCC1CCCO1` (stereo not given), 3.22%.
`O=C(C1COc2ccccc2O1)N(CCCn1ccnc1)Cc1csc(-c2ccc(CNCc3ccccc3)cc2)n1` (stereo not given): the inhibition amounted to 2.05%.
With `COc1ccc2ncc(F)c(CCN3CC4CCCC4(CNCc4ccc5c(n4)NC(=O)CS5)C3)c2n1` (stereo not given), the inhibition was 0.3%.
Take `O=C(Nc1cccc(-c2ccc(-c3nc4cc(C(F)(F)F)ccc4[nH]3)cc2)c1)c1csnn1`: the inhibition is 0.51%.
For the compound `CCCC(CNCc1cccc(OC(F)(F)F)c1)CNc1cc(=O)c2ccccc2[nH]1` (stereo not given), the inhibition came to 2.94%.
Turning to `O=C(c1c(-c2[nH]c3ccccc3c2C(=O)C(F)(F)F)[nH]c2ccccc12)C(F)(F)F`, the inhibition is -1.45%.
As for `COc1ccc(Cl)cc1NC(=O)Nc1cc(C)nc2ccccc12`, the inhibition amounted to 2.81%.
As for `Cc1cccc2nc(-c3ccc(-c4cccc(NC(=O)Nc5ccsc5)c4)cc3)[nH]c12`, the figure is -1.47%; as for `Cc1ccc(Nc2nc3cc(N(C)c4ccnc(Nc5cccc(CCS(C)(=O)=O)c5)n4)ccc3n2C)cc1`, 3.82%; as for `COc1ccc(CNCc2ccc(-c3ccc(-c4nc5cc(F)ccc5[nH]4)cc3)cc2)cc1`, 1.74%.
As for `Cc1csc2nc(-c3ccccn3)nc(Nc3ccncn3)c12`, the figure is 1.79%.
As for `COc1ccccc1C1CCN(C2CCC(NC(=O)/C=C/c3cccc(C(F)(F)F)c3)CC2)CC1` (stereo not given), the inhibition came to 5.04%.
As for `c1ccc2c(Nc3ccc(Oc4ccc(Nc5c6ccccc6nc6ccccc56)cc4)cc3)c3ccccc3nc2c1`, the figure is -1.82%; as for `CC(=O)Nc1ccc(CN2CCC(NC(=O)c3ccc(-c4cccc(Cl)c4)s3)CC2)cc1`, 2.8%.
Regarding `Cc1ccccc1C1CCN(C2CCC(NC(=O)/C=C/c3cccc(Cl)c3)CC2)CC1` (stereo not given), the inhibition was -3.2%.
As for `COc1ccc(CNC2CCN(C)CC2)cc1-c1ccc(S(=O)(=O)NCCc2ccccn2)c(F)c1`, the inhibition was found to be 4.77%.
As for `Clc1cc(Nc2ncnc3cc(C#C[C@H]4CCCN4)sc23)cc2nc(Cc3ccccc3)[nH]c12`, the figure is -1.61%; as for `CN(CC1CCC(NC(=O)/C=C/c2ccc(Cl)c(Cl)c2)CC1)C1CCC(c2c[nH]c3ccccc23)CC1` (stereo not given), 2.15%.
As for `NC(=O)NC(=O)C=Cc1ccco1`, the figure is 1.91%.
For `OC(CNC1CCCCC1)Cn1c2ccccc2c2ccccc21` (stereo not given), the inhibition came to 3.35%.
As for `N#Cc1ccc2c(c1)CN(C1CCC(NC(=O)C3=Cc4cc(Cl)ccc4OC3)CC1)CCC2` (stereo not given), the figure is 5.6%.
Take `COc1cc2c(Nc3cccc(NC(=O)c4ccccc4)c3)ncnc2cc1OCCCN1CCOCC1`: the inhibition turned out to be 0.27%.
In the case of `COc1ccc2c(=NN=Cc3ccccc3F)cc(C)[nH]c2c1`, the inhibition was 0.39%.
Turning to `Nc1cccc(CNCc2cccc(-c3ccc(-c4nc5cc(C(F)(F)F)ccc5[nH]4)cc3)c2)c1`, the inhibition worked out at 3.77%.
For `Cc1cccc2nc(-c3ccc(-c4cccc(CNCc5cccc(N)c5)c4)cc3)[nH]c12`, the inhibition is -1.02%.
As for `Fc1c(CNCC2CCN(CC3CCCCC3)CC2)cccc1C(F)(F)F`, the figure is 5%; as for `O=C(Nc1cccc(-c2ccc(-c3nc4ccccc4[nH]3)cc2)c1)c1cccnc1`, -0.92%.
